Experimental data reported in ChEMBL document CHEMBL1157539, “Thousands of chemical starting points for antimalarial lead identification” (Nature, 2010).

What was measured:
Assay type in all cases: functional
[1] = test system: Plasmodium falciparum; test: GSK_TCMDC: Inhibition of Plasmodium falciparum 3D7 in whole red blood cells, using parasite LDH activity as an index of growth. Test compounds present at 2uM
[2] = test system: Plasmodium falciparum; test: GSK_TCMDC: Inhibition of Plasmodium falciparum Dd2 in whole red blood cells, using parasite LDH activity as an index of growth. Test compounds present at 2uM
[3] = test system: HepG2; test: GSK_TCMDC: Percent inhibition of human HepG2 cell line. Test compounds present at 10uM.

SMILES | Inhibition [1] | Inhibition [2] | Inhibition [3]
Cc1ccc(CNC(=O)c2cc3c(=O)n4ccccc4nc3n(CCCN3CCOCC3)c2=N)cc1 | 92% | 5% | 21%
Cc1cc(-c2cccc(CNC3CCN(C)CC3)c2)ccc1S(=O)(=O)NCCN1CCCC1.O=C(O)C(F)(F)F | 100% | 0% | 18%
O.O=C1C([N+](=O)[O-])=C(O)c2c(F)cccc21 | 95% | 13% | 9%
O=C(NC1CC1)c1ccc(N2CCC(c3ccccc3)CC2)nc1.O=C(O)C(F)(F)F | 93% | 92% | 16%
CN(C)Cc1ccc(-c2ccc3c(Nc4ccc(Cl)cc4F)ccnc3c2)o1 | 100% | 99% | 13%
CCCN1CCC=C(c2cccc(Nc3nccc(Nc4cc(OC)ccc4C)n3)c2)C1.Cl | 88% | 35% | 15%
Oc1cc(Nc2ccnc3cc(-c4cccc(CN5CCOCC5)c4)ccc23)c(F)cc1Cl | 100% | 89% | 12%
Cc1ccc(O)cc1Nc1ccnc2cc(-c3ccccn3)ccc12.Cl [GW440139A] | 97% | 98% | 6%
COc1cc2c(cc1C(F)(F)F)N(C(=O)Nc1cc(F)cc(-c3cccnn3)c1)CC2 | 90% | 34% | 21%
CC[C@H]1CN(CCCC(=O)c2ccccc2)CC[C@H]1CCCc1ccnc2ccc(OC(=O)c3ccccc3)cc12.O=C(O)C(=O)O | 83% | 68% | 28%
COC(=O)C(=O)c1c(-c2ccccc2)c(-c2ccc(OC)c(OC)c2)c2c3cc(OC)c(OC)cc3ccn12 | 97% | 89% | 2%
Cc1ccc(O)c(C(=O)c2cnc3c(c2)c(-c2ccc(F)cc2)c(C#N)c(=O)n3C)c1 | 93% | 56% | 17%
COC(=O)c1cccc(NC(=O)NC2CCN(c3ccnc(Nc4ccc(OC)cc4)n3)C2)c1 (stereo not drawn) | 99% | 65% | 1%
CC1C(c2cccc(Cl)c2)OCC(C)(C)N1C(=O)CCN1CCCCC1.Cl (stereo not drawn) | 88% | 5% | 2%
COc1ccc(NC(=O)Nc2ccc(C)c(-c3ccc(C(=O)NCCN4CCCC4)cc3)c2)cc1 | 95% | 1% | 18%
COc1ccccc1NC(=O)NC1CCN(CCCCCNC(=O)/C=C/c2ccc(Cl)c(Cl)c2)CC1 | 100% | 15% | 4%

SMILES | Inhibition [1] | Inhibition [2] | Inhibition [3]
CCCN1CCN(c2cc(S(=O)(=O)Nc3ccc(C(=O)NCc4cccc(C(F)(F)F)c4)cc3)ccc2OC)CC1.O=C(O)C(F)(F)F | 92% | 8% | 27%
COc1cccc(NC(=O)[C@H](C)n2c(=O)[nH]c3ccccc3c2=O)c1 | 100% | 92% | 8%
Cc1cc(C)c(NC(=O)N2CCCN(CCCCCNC(=O)/C=C/c3ccc(Cl)c(Cl)c3)CC2)c(C)c1 | 91% | 0% | 12%
O=C(Nc1ccc(-c2nc3ccccc3[nH]2)cc1)c1cccc(S(=O)(=O)N2CCOCC2)c1 | 89% | 43% | 6%
Cc1cnccc1/C=C/c1cccc(OCCN2CCc3ccc(S(C)(=O)=O)cc3CC2)c1 | 93% | 80% | 9%
CCCC1N=C(N)N=C(N)N1c1ccc(Cl)cc1.Cl (stereo not drawn) | 96% | 0% | 14%
Nc1nc(N)c2c(ccc3c2ccn3Cc2ccccn2)n1 | 90% | 94% | 66%
CN1CCc2cc(Br)c(O)cc2C1Cc1ccccc1Cl.Cl (stereo not drawn) | 98% | 88% | 2%
Nc1ncc(-c2ccsc2)c2ccc(-c3cc(NCc4ccccc4)ncn3)cc12 | 100% | 86% | 0%
CN(C)C(C)(C)CN(Cc1ccc(-c2ccc(C(F)(F)F)cc2)cc1)C(=O)Cn1c(CCc2cccc(F)c2F)nc(=O)c2ccccc21.O=C(O)C(O)C(O)C(=O)O | 95% | 67% | 64%
CC(=O)Nc1cccc(C(=O)Nc2cccc(-c3ccc(-c4nc5cc(C(F)(F)F)ccc5[nH]4)s3)c2)c1 | 98% | 46% | 80%
CO/C(=C\C=C\c1cc2cc(Cl)ccc2[nH]1)C(=O)NCCCN1CCN(c2cc(Cl)ccc2OC)CC1 | 97% | 21% | 41%
O=[N+]([O-])c1cccc(NC(=S)N2CCCN(Cc3ccc(C(F)(F)F)cc3)CC2)c1 | 90% | 49% | 11%
O=C(Nc1cccc(-c2ccc(NCCCN3CCCC3)nc2)c1)c1ccccc1 | 100% | 21% | 22%
CCOc1c(N2CCN(CCCCNC(=O)c3ccc(NC(=O)c4ccc(Cl)cc4)cc3)CC2)ccc2ccccc12.Cl | 100% | 45% | 18%
